Screening data: PubChem BioAssay, several laboratories
This is a sample that favours compounds with a hit; in the whole collection about 3.3% have one here.
Statin myotox sup – protects C2C12 myotubes from simvastatin toxicity; ATP luminescence, 48 h; scaled: DMSO 0, geranylgeraniol control 100; rescue of ATP level, % at 7.49 µM; 330,000 compounds, 0.78% hits; AID 602340;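 active = mean ATP rescue above about 67%, or every replicate alone reaching that limit, limit read from the data, passing the limit was not always enough; inconclusive = no clear call, values can overlap the other calls; inactive = mean under the limit and some replicate under it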;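 note: myotubes were challenged with 10 µM simvastatin during compound exposure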
GAA850 FXN act – activators of GAA850 frataxin (FXN) promoter | activation, % at 6 µM | 360,000 compounds, 0.56% hits | AID 540364 | HEK293 lucGAA850 FXN promoter luciferase reporter, 24 h; percent of 10 µM SAHA response;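 active = activation above the average of all compounds screened plus 3 SD, cutoff fixed separately per campaign, cut at about 7.5% in these data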;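 note: 0% = DMSO wells and 100% = 10 µM SAHA wells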
esBAF inh – inhibitors of esBAF chromatin remodeling in mouse ES cells; Bmi1-luciferase knock-in reporter, 24 h; 100% = twice the neutral-well signal; reporter increase, % at 12.5 µM; 350,000 compounds, 2% hits; AID 602393; in the data active = activation above about 40%; inconclusive = no clear call, values can overlap the other calls;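 note: 0% = median of the plate's neutral control wells and 100% = double that signal; a rise in the Bmi1 reporter signal indicates esBAF inhibition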
Wnt act – Wnt/beta-catenin pathway activation. Wnt/beta-catenin reporter cell assay, activator, plate reader. activation, % at 9.35 µM. 300,000 compounds, 1.2% hits. AID 743398; in the data active = activation above about 30%, passing the limit was not always enough; inconclusive = no clear call, values can overlap the other calls;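 note: 0% = neutral control wells and 100% = positive control wells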
MITF act – increases MITF-driven TRPM1 promoter luciferase signal; SK-MEL-5 TRPM1-promoter luciferase, 24 h; % of positive control, neutral wells = 0; activation, % at 12.5 µM; 300,000 compounds, 0.75% hits; AID 588334;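 active = mean activation of at least 80% with every replicate also reaching 80%; inconclusive = mean reaches 80% but some replicate falls short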;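 note: 0% = neutral control wells and 100% = parthenolide positive control wells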
GAA30 counter – GAA30 FXN promoter activation counter-screen; shares compounds with GAA850 FXN act; HEK293 lucGAA30 FXN promoter luciferase, 24 h; DMSO = 0%, 5 µM ipriflavone = 100%; 1,900 compounds, 66% hits; AID 588350; activation, % at 6 µM;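 active = mean activation above the mean of solvent-only control wells plus 3 SD, cut at about 22% in these data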;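 note: counterscreen of GAA850 promoter hits where activity marks nonselective or luminescence artifacts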
GAA850 confirm – GAA850 FXN promoter activation confirmation; shares compounds with GAA850 FXN act; HEK293 lucGAA850 FXN promoter luciferase reporter, 24 h; 100% = activation by SAHA; activation, % at 6 µM; 1,900 compounds, 86% hits; AID 588351;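 active = mean activation above a set limit taken from the primary screen, cut at about 8% in these data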;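 note: 0% = DMSO wells and 100% = 10 µM SAHA wells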
Numbers without * were called inactive; ? = inconclusive; . = no result given.

SMILES	Statin myotox sup	GAA850 FXN act	esBAF inh	Wnt act	MITF act	GAA30 counter	GAA850 confirm
COC(=O)c1c(NC(=O)Cc2cccs2)sc(C(=O)N2CCCCC2)c1C	-9	9.2*	-1	.	10	8	9.3*
COc1ccc(S(=O)(=O)N(C)C[C@@H]2Oc3ccc(NC(=O)NC(C)C)cc3CC(=O)N([C@@H](C)CO)C[C@H]2C)cc1	-6	.	-3	.	.	.	.
CCCc1ccc(OCc2ccc(C(=O)N3CCSCC3)o2)cc1	-12	7.6*	47*	12	39	100*	38*
COc1ccc(Cn2nnnc2CN(Cc2cc3cccc(C)c3[nH]c2=O)C2CCCC2)cc1	11	7.8*	-2	-1	-3	18	6
CC(O)CNc1ncnc2cc(-c3ccc(F)cc3)sc12 (stereo not given)	-1	10*	54*	12	?	75*	30*
Oc1ccccc1/C=N/NC(=S)NC1CC2C=CC1C2 (stereo not given)	-15	5	36	4	.	.	.
c1ccc(CNc2ncnc3nc[nH]c23)nc1	-4	2	3	-1	-13	.	.
Cc1ccc(Nc2nc(CSc3nnc(-c4ccccc4)n3C)cs2)cc1	-2	7.6*	20	.	45	120*	41*
C[C@H]1CN([C@@H](C)CO)C(=O)Cc2cc(N(C)C)ccc2O[C@@H]1CN(C)S(=O)(=O)c1ccccc1	22	.	0	.	.	.	.
C[C@@H]1CCCCO[C@@H](CN(C)C(=O)Nc2ccccc2)[C@H](C)CN([C@@H](C)CO)C(=O)c2cc(NC(=O)Cc3ccccc3)ccc2O1	.	.	6	.	.	.	.
COC(=O)c1sc(NC(=O)COc2ccccc2)nc1C	6	4	-1	.	56	.	.
Cc1ccc(NC(=O)c2sc3ccccc3c2Cl)nc1	1	8.4*	-50	19	-15	105*	16*
O=C(NCC[C@H]1CC[C@H](NC(=O)C2CCCCC2)[C@H](CO)O1)c1ccc(F)cc1	-3	.	-3	.	.	.	.
CC(C)(C)NC(=O)NC(=O)COC(=O)Cc1c(Cl)cccc1Cl	.	-1	.	-1	4	.	.
CCN(Cc1cnn(C)c1)C(=O)c1ccc2nc(Cc3ccccc3F)oc2c1	-26	1	21	-1	.	.	.
O=C(N/N=C/C(Br)=C/c1ccccc1)c1cnccn1	28	8.9*	50*	33*	35	107*	39*
CCc1ccc(OCc2ccc(C(=O)OC)o2)cc1	-22	7.6*	?	31*	89*	78*	28*
COCCn1c(SCc2nc3ccccc3s2)nc2ccccc21	18	8.4*	104*	?	28	99*	31*
CCNC(=O)c1c(O)c2ccccc2[nH]c1=O	7	5	8	-10	29	.	.
CCCC(=O)Nc1ccc2c(c1)C(=O)N(C)[C@@H]1CC[C@@H](CC(=O)NCCc3ccncc3)O[C@@H]1CO2	0	.	-2	.	.	.	.
N#Cc1ccc(C(=O)NCC(c2ccco2)N2CCCC2)cc1 (stereo not given)	-1	-1	0	.	-9	.	.
COCCn1c(C)cc(C(=O)COC(=O)c2ccc3ncsc3c2)c1C	-1	7.8*	25	23	47	93*	32*
CCC(=O)N1C[C@@H](C)[C@@H](OC)CN(C)C(=O)c2cc(NC(=O)C3CC3)ccc2OC[C@H]1C	-1	.	-3	.	.	.	.
O=C(NCC[C@@H]1CC[C@H](NC(=O)c2ccc3c(c2)OCO3)[C@H](CO)O1)Nc1cc(F)ccc1F	-7	.	-6	.	.	.	.
CCOC(=O)CNC(=S)N(Cc1cccs1)C1CCCCC1	.	8.0*	.	0	9	13	9.2*
SMILES	Statin myotox sup	GAA850 FXN act	esBAF inh	Wnt act	MITF act	GAA30 counter	GAA850 confirm
CN1CCC[C@H]1CCNc1ccc2c(=O)c3ccccc3n(C)c2c1	-8	13*	64*	17	57	46*	69*
N#C/C(=C\c1cccs1)c1nc2ccccc2[nH]1	.	6	.	.	15	.	.
CC(C)Sc1nc(SCC(=O)O)c2c3c(sc2n1)COC(C)(C)C3	.	1	.	23	23	.	.
CC[C@@]12C(=O)N(c3cccc(C)c3)C(=O)N1[C@H](c1ccc(Br)cc1)[C@@H]1C(=O)N(C(C)(C)C)C(=O)[C@@H]12	6	16*	16	-1	-3	23*	11*
C[C@H]1CN([C@@H](C)CO)S(=O)(=O)c2ccc(-c3cncnc3)cc2O[C@@H]1CN(C)C(=O)C1CCCCC1	12	.	-9	.	.	.	.
O=C(Nc1cccnc1Cl)c1ccc2c(Cl)c3c(nc2c1)CCC3	.	7.7*	.	?	44	113*	30*
O=C(OCC1CC(c2ccccc2Cl)=NO1)c1ccc(Br)cc1 (stereo not given)	.	7.6*	.	.	1	11	5
CC[C@]1(C(=O)OC)[C@H]2C(=O)N(Cc3ccccc3)C(=O)[C@H]2[C@H]2CN=C(SCc3ccc(C)cc3)N21	-12	13*	-5	-1	4	34*	14*
CCCNC(=O)[C@H]1[C@H](CO)[C@H]2Cn3c(ccc(-c4ccc(F)cc4)c3=O)[C@H]2N1CC1CC1	21	.	-4	.	.	.	.
CCOC(=O)c1[nH]c2ccc(OC)cc2c1NC(=O)c1ccccc1C(=O)O	.	8.0*	.	13	13	28*	13*
Clc1ccc(-c2csc(Nc3ccccc3)[n+]2Cc2ccco2)c(Cl)c1	.	7.9*	.	43*	89*	83*	37*
O=C(/C=C/c1ccccc1)CC(=O)c1ccccc1O	.	8.9*	.	12	66	72*	29*
O=C(CN1CCOCC1)N[C@@H]1CC[C@H](CCn2cc(C3CCCCC3)nn2)O[C@H]1CO	3	.	1	.	.	.	.
O=C(C[C@H]1CC[C@H](NC(=O)c2cccc(F)c2)[C@@H](CO)O1)NCc1ccccc1	7	.	-4	.	.	.	.
Cn1ncc(Cl)c1C(=O)Nc1ccc2c(c1)OCO2	5	2	17	1	10	.	.
CN1C(=O)c2cc(NC(=O)c3ccc(F)cc3)ccc2OC[C@@H]2O[C@H](CC(=O)O)CC[C@H]21	17	.	-3	.	.	.	.
C[C@H](CO)N1C[C@H](C)[C@H](CN(C)C(=O)Nc2ccc(F)cc2)OCc2ccccc2-c2c(n(C)c3ccccc23)C1=O	1	14*	8	-2	.	20	9.4*
O=C(NC1CCC1)[C@@H]1[C@@H](CO)[C@@H]2Cn3c(cccc3=O)[C@H]1N2Cc1cc(F)ccc1F	-5	.	5	.	.	.	.
CCc1nn(C(CC)C(=O)NCCc2ccc(OC)cc2OC)c(=O)c2cc3occc3n12 (stereo not given)	8	10*	-7	2	5	13	9.5*
CN1CCN(c2ccc(NC(=O)c3ccccc3Br)cc2)CC1	.	2	.	.	64	.	.
C[C@H](CO)N1C[C@H](C)[C@H](CN(C)C(=O)Nc2ccc(F)cc2)Oc2ccc(NC(=O)Nc3ccccc3)cc2C1=O	-6	.	3	.	.	.	.
